An excerpt weighted towards active compounds, which were near 8% of everything screened.
MCF10A rereplic: A quantitative high throughput screen for small molecules that induce DNA re-replication in MCF 10a normal breast cells | MCF 10A DNA re-replication, Hoechst nuclear intensity, 48 h | Potency, µM (series often up to 46.1 µM), for the others: at the top dose activity, positive = re-replication, actives largely listed as activators | hit rate 2.9% among 350,000 | AID 624296, 2012; further: % of control where 0% means no effect; nearly all actives have a fitted effect of over 50% in size
SW480 rereplic: A quantitative high throughput screen for small molecules that induce DNA re-replication in SW480 colon adenocarcinoma cells; SW480 DNA re-replication, Hoechst DNA content imaging, 48 h; hit rate 1.8% among 340,000; Potency, µM (titrated, usually from 46.1 µM), without a hit: at the top dose re-replication activation, hits mostly activators; further: % of control where 0% means no effect; nearly all actives have a fitted effect of over 55% in size
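Readout is total intensity of Hoechst-stained nuclei, excited at 405 nm and collected at 500-530 nm. Compound treatment lasted 48 hr at 37 C in 5% CO2 before staining.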
HT1080 IDH1KD tx: qHTS for induction of synthetic lethality in tumor cells producing 2HG: qHTS for the HT-1080-IDH1KD cell line; hit rate 2% among 360,000; Potency, µM (top dose mostly 46.1 µM), for the others: top-dose activity, negative = toxicity, hits mostly cytotoxic; HT-1080 IDH1 knockdown viability, ATP luminescence, 48 h; AID 686971, 2013;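 further: 0% = DMSO wells and -100% = cell-free medium wells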
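Luminescent ATP read-out (CellTiter-Glo, 10 min at room temperature) after 48 h compound exposure at 37 °C gave viability of IDH1-knockdown HT-1080 cells. Activity was normalised to DMSO and cell-free wells, then fitted as concentration-response curves.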
HT1080-NT tox: qHTS for induction of synthetic lethality in tumor cells producing 2HG: qHTS for the HT-1080-NT fibrosarcoma cell line. HT-1080-NT fibrosarcoma viability, CellTiter-Glo ATP luminescence, 48 h. hit rate 1.6% among 360,000. Potency, µM (highest dose often 46.1 µM), for the others: top-dose activity, negative = less viability, hits mostly cytotoxic;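 further: NT is the 2HG producing partner of a matched IDH1 knockdown line; 0% = DMSO-treated cells and -100% = media-only wells without cells; nearly all actives have a fitted effect of over 55% in size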
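HT-1080-NT; 750 cells/well; 5% FBS RPMI; 48 h compound, 37 degrees C; CellTiter-Glo luminescence; curve fitting and curve-class assignment.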
KB-3-1 cytotox: qHTS assay for MDR1-selective chemotherapeutics: Primary screen using the parental adenocarcinoma cell KB-3-1 | hit rate 1.4% among 400,000 | KB-3-1 viability, CellTiter-Glo ATP luminescence, 72 h | Potency, µM (top dose mostly 46.1 µM), actives largely listed as cytotoxic; further: on the % scale 0 is the no-effect control and ±100 the full control effect; nearly all actives have a fitted effect of over 60% in size
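Here the drug-naive KB-3-1 line serves as comparator for MDR sub-line selectivity; cells received compound titrations, 72 h at 37 °C, then CellTiter-Glo readout.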
KB-V1 cytotox: qHTS assay for MDR1-selective chemotherapeutics: Primary screen using the drug-selected MDR subline cells KB-V1 | KB-V1 MDR cells viability, CellTiter-Glo, 72 h | Potency, µM (titrated, usually from 46.1 µM), actives largely listed as cytotoxic | hit rate 3.4% among 400,000; further: on the % scale 0 is the no-effect control and ±100 the full control effect; nearly all actives have a fitted effect of over 60% in size
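Cytotoxicity toward P-gp-expressing KB-V1 cells was determined as loss of CellTiter-Glo luminescence after 72 h at 37 degrees C. Compounds were tested in quantitative HTS format across a concentration range, with curves fitted to normalized data.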
Starred values were filed as active, the others as inactive; i = inactive; ? = inconclusive; / = no result given; ! = not active in a repeat. The call rests on the fitted dose curve; in most records, active means well fitted curve in the direction sought with a large enough effect; inconclusive means small, poorly fitted or top-dose-only effect, or another doubt; inactive means no such curve, though single readings can be large; an effect the other way counts as inactive or inconclusive. Potency means the concentration at half of the fitted maximal effect.

SMILES	MCF10A rereplic	SW480 rereplic	HT1080 IDH1KD tx	HT1080-NT tox	KB-3-1 cytotox	KB-V1 cytotox
CCOC(=O)c1c(C)oc2nc(C)nc(NCc3cccc(Cl)c3)c12	/	/	/	/	i	i
Cc1cccc(CNC(=O)c2sc(=O)n(Cc3c(C)cccc3C)c2C)c1	/	/	?	-14%	?	21µM*
O=C(/C=C\c1cn(-c2ccccc2)nc1-c1ccccc1)Nc1nccs1	?	?	21µM*	15µM*	?	?
O=C(NC1CCCC1)C(c1ccncc1)N(CCCN1CCOCC1)C(=O)c1ccc(-c2ccccc2)[nH]1 (centres undefined)	-2%	-4%	-11%	-13%	i	i
CCNc1nc2c(c(=O)n(C)c(=O)n2C)n1CC(O)COc1ccccc1 (centres undefined)	/	/	/	/	?	5.2µM*
Cc1ccc(S(=O)(=O)Nc2ccccc2-c2ccccc2)cc1	1.3µM*	0.82µM*	4.1µM*	2.9µM*	3.3µM*	?
Cc1ccc2oc(-c3cccc(NC(=O)c4cc(-n5cnnc5)ccc4Cl)c3)nc2c1	8.2µM*	?	?	?	i	i
COc1cccc(NC(=O)c2ccccc2Br)c1	12%	-2%	6%	4%	i	i
Cc1cccc(/C=N/NC(=O)c2cc(Br)ccc2OCc2ccccc2)n1	?	?	18µM*	?	i	i
CCOC(=O)N1CCN(C(=O)CN2C(=O)/C(=C\c3cccc(OC)c3)SC2=S)CC1	/	/	/	/	i	i
CCOc1ccc(N=C2NC(=O)S/C2=C\c2ccc(N(C)C)cc2)cc1	13%	?	-17%	-5%	i	21µM*
CCc1ccc(C2c3c(-c4ccccc4O)n[nH]c3C(=O)N2Cc2cccnc2)cc1 (centres undefined)	/	/	/	/	i	?
COc1ccc(NCc2nnc3n2CCCCC3)c(OC)c1	/	/	/	/	i	i
CCOC(=O)C(CC)(CC)C(=O)/C=C/c1ccc(Br)cc1	?	?	?	?	21µM*	18µM*
CCC1=NN(C(=O)C(=O)Nc2ccc(OC)cc2)C(O)(C(F)(F)F)C1 (centres undefined)	-5%	-1%	5µM*	8.9µM*	i	i
CC1=C(c2ccc(C)c(C)c2)S(=O)(=O)N(Cc2ccc(C(=O)NCc3cccc(C)c3)cc2)C1=O	/	/	/	/	i	i
COc1cccc(C(=O)NCc2nc(-c3ccccc3)no2)c1OC	/	/	/	/	i	i
CC(C)(C)OC(=O)N1CCC(c2c(C(=O)N3CCN(c4ccccn4)CC3)cnn2-c2ccc(F)cc2F)CC1	/	/	/	/	i	i
Cc1cc(=O)[nH]c(SCc2nnc(-c3ccccc3)o2)n1	2%	-2%	27%	11%	i	i
COc1ccc(S(=O)(=O)Nc2cc(C)cc(C)n2)c2ccccc12	10%	13%	0%	7%	i	i
CCN1/C(=C/c2ccc3ccccc3[n+]2CC)C=Cc2ccccc21	-1%	1%	8.2µM*	6.5µM*	0.82µM*	?
Oc1cccc(Nc2nc(NCC3CCCO3)c3ccccc3n2)c1 (centres undefined)	15µM*	6%	-23%	?	?	18µM*
COc1ccc(OC)c(Nc2cc(C)nc3ccc(C)cc23)c1	?	18µM*	3.7µM*	5.2µM*	7.3µM*	5.2µM*
O=C(CN1CCN(Cc2cccc(C(F)(F)F)c2)CC1)NCC(=O)Nc1ccc(F)c(F)c1F	6%	0%	-6%	-1%	i	23µM*
